Assay results: PubChem BioAssay (NCATS)
Records with an inconclusive call do not appear. A call without a number means that no potency is given here. The source made the active and inactive calls. Calls follow the shape of the dose curve; as a rule, active = well fitted inhibition curve with a large enough effect; inconclusive = small, poorly fitted or top-dose-only effect; inactive = flat fitted curve, though single readings scatter.

Tests used:
Experiment in all cases: qHTS profiling for inhibitors of Plasmodium falciparum proliferation (AID 504749); also: nearly all actives have a fitted effect of over 60% in size
Settings in all cases: P. falciparum in erythrocytes, SYBR Green DNA, 72 h; series mostly up to 28.7 µM
DIV14 = system: DIV14
In short: (§1)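 SYBR Green fluorescence (ex 485 nm, em 535 nm) reports parasite DNA after 72 h compound exposure of infected red cells at 0.3% parasitemia, 2.5% hematocrit; signal normalized to 0.29 uM artemisinin and vehicle wells.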

DIV17 = system: DIV17
In short: as §1

DIV30 = system: DIV30
In short: as §1

Dd2 = system: Dd2
In short: as §1

ECU = system: ECU
In short: as §1

FAB9 = system: FAB9
In short: as §1

GB4 = system: GB4
In short: as §1

HB3 = system: HB3
In short: as §1

ICS = system: ICS
In short: as §1

JCK = system: JCK
In short: as §1

N140 = system: N140
In short: as §1

P93_24 = system: P93_24
In short: as §1

P94_40 = system: P94_40
In short: as §1

PAD = system: PAD
In short: as §1

PC15 = system: PC15
In short: as §1

PC26 = system: PC26
In short: as §1

PC49 = system: PC49
In short: as §1

SC27B = system: SC27B
In short: as §1

TAB109 = system: TAB109
In short: as §1

TAB113 = system: TAB113
In short: as §1
Potency is read from the fitted curve at half-maximal effect.

| SMILES | Potency (DIV14) | Potency (DIV17) | Potency (DIV30) | Potency (Dd2) | Potency (ECU) | Potency (FAB9) | Potency (GB4) | Potency (HB3) | Potency (ICS) | Potency (JCK) | Potency (N140) | Potency (P93_24) | Potency (P94_40) | Potency (PAD) | Potency (PC15) | Potency (PC26) | Potency (PC49) | Potency (SC27B) | Potency (TAB109) | Potency (TAB113) |
| --- | --- | --- | --- | --- | --- | --- | --- | --- | --- | --- | --- | --- | --- | --- | --- | --- | --- | --- | --- | --- |
| C[N+](C)(C)CCOC(N)=O | inactive | inactive | inactive | inactive | inactive | inactive | inactive | inactive | inactive | inactive | inactive | inactive | inactive | inactive | inactive | inactive | inactive | inactive | inactive | inactive |
| O=C(O)CP(=O)(O)O | inactive | inactive | inactive | inactive | inactive | inactive | inactive | inactive | inactive | inactive | inactive | inactive | inactive | inactive | inactive | inactive | inactive | inactive | inactive | inactive |
| CCN(CC)CCNC(=O)c1ccc(NC(C)=O)cc1 | inactive | inactive | inactive | inactive | inactive | inactive | inactive | inactive | inactive | inactive | inactive | inactive | inactive | inactive | inactive | inactive | inactive | inactive | inactive | inactive |
| CCCCOCCOCCOCc1cc2c(cc1CCC)OCO2 | inactive | inactive | inactive | inactive | inactive | inactive | inactive | inactive | inactive | inactive | inactive | inactive | inactive | inactive | inactive | inactive | inactive | inactive | inactive | inactive |
| Cc1nnc(SCC2=C(C(=O)O)N3C(=O)[C@@H](NC(=O)Cn4cnnn4)[C@H]3SC2)s1 | inactive | inactive | inactive | inactive | inactive | inactive | inactive | inactive | inactive | inactive | inactive | inactive | inactive | inactive | inactive | inactive | inactive | inactive | inactive | inactive |
| NS(=O)(=O)c1cc2c(cc1Cl)NC(C1CC3C=CC1C3)NS2(=O)=O (stereo not given) | inactive | inactive | inactive | inactive | inactive | inactive | inactive | inactive | inactive | inactive | inactive | inactive | inactive | inactive | inactive | inactive | inactive | inactive | inactive | inactive |
| CCN(CC)CC(=O)Nc1c(C)cccc1C | inactive | inactive | inactive | inactive | inactive | inactive | inactive | inactive | inactive | inactive | inactive | inactive | inactive | inactive | inactive | inactive | inactive | inactive | inactive | inactive |
| Cc1nc2c([nH]1)c(=O)n(C)c(=O)n2Cc1ccco1 | inactive | inactive | inactive | inactive | inactive | inactive | inactive | inactive | inactive | inactive | inactive | inactive | inactive | inactive | inactive | inactive | inactive | inactive | inactive | inactive |
| CSc1ccc(C(=O)c2[nH]c(=O)[nH]c2C)cc1 | inactive | inactive | inactive | inactive | inactive | inactive | inactive | inactive | inactive | inactive | inactive | inactive | inactive | inactive | inactive | inactive | inactive | inactive | inactive | inactive |
| O=C(CCNNC(=O)c1ccncc1)NCc1ccccc1 | inactive | inactive | inactive | inactive | inactive | inactive | inactive | inactive | inactive | inactive | inactive | inactive | inactive | inactive | inactive | inactive | inactive | inactive | inactive | inactive |
| NC/C=C/C(=O)O | inactive | inactive | inactive | inactive | inactive | inactive | inactive | inactive | inactive | inactive | inactive | inactive | inactive | inactive | inactive | inactive | inactive | inactive | inactive | inactive |
| NC(=O)c1cn(Cc2c(F)cccc2F)nn1 | inactive | inactive | inactive | inactive | inactive | inactive | inactive | inactive | inactive | inactive | inactive | inactive | inactive | inactive | inactive | inactive | inactive | inactive | inactive | inactive |
| CCn1ccnc1CC1COc2ccccc2O1 (stereo not given) | inactive | inactive | inactive | inactive | inactive | inactive | inactive | inactive | inactive | inactive | inactive | inactive | inactive | inactive | inactive | inactive | inactive | inactive | inactive | inactive |
| CCCN(CCC)CCc1cccc2c1CC(=O)N2 | inactive | inactive | inactive | inactive | inactive | inactive | inactive | inactive | inactive | inactive | inactive | inactive | inactive | inactive | inactive | inactive | inactive | inactive | inactive | inactive |
| CN(C)CC[C@@H](c1ccc(Br)cc1)c1ccccn1 | 3.79 µM (active) | 7.57 µM (active) | – | 2.51 µM (active) | inactive | inactive | – | inactive | – | – | – | – | – | inactive | – | – | – | inactive | – | – |
| CCN(CC)CCOCCOC(=O)C1(c2ccccc2)CCCC1 | 2.39 µM (active) | 3.79 µM (active) | 7.57 µM (active) | 2.51 µM (active) | 11.2 µM (active) | – | 6.01 µM (active) | 12.6 µM (active) | 1.41 µM (active) | – | 7.08 µM (active) | 6.31 µM (active) | 7.08 µM (active) | 8.91 µM (active) | 11.2 µM (active) | 12 µM (active) | 7.08 µM (active) | 12.6 µM (active) | 6.31 µM (active) | 11.2 µM (active) |
| CC(=O)[C@]1(O)Cc2c(O)c3c(c(O)c2[C@@H](O[C@H]2C[C@H](N)[C@H](O)[C@H](C)O2)C1)C(=O)c1ccccc1C3=O | 4.78 µM (active) | 4.78 µM (active) | – | 0.158 µM (active) | 7.94 µM (active) | 11.2 µM (active) | 4.78 µM (active) | 4.47 µM (active) | 1.78 µM (active) | 8.91 µM (active) | 4.47 µM (active) | 4.47 µM (active) | 3.16 µM (active) | 5.01 µM (active) | 8.91 µM (active) | – | 7.08 µM (active) | 5.01 µM (active) | 3.98 µM (active) | 4.47 µM (active) |
| CCC(=O)c1ccc2c(c1)N(CCCN(C)C)c1ccccc1S2 | 6.01 µM (active) | 4.78 µM (active) | – | 7.94 µM (active) | inactive | – | – | inactive | 8.91 µM (active) | – | – | – | – | – | – | – | inactive | inactive | – | – |
| CN(C)CCCN1c2ccccc2Sc2ccccc21 | 1.81 µM (active) | 2.87 µM (active) | – | 3.16 µM (active) | inactive | inactive | – | inactive | – | – | – | – | – | – | 2 µM (active) | – | – | – | – | – |
| CC(N=C(NC#N)Nc1ccncc1)C(C)(C)C (stereo not given) | inactive | inactive | inactive | inactive | inactive | inactive | inactive | inactive | inactive | inactive | inactive | inactive | inactive | inactive | inactive | inactive | inactive | inactive | inactive | inactive |
| CN1CCN(C2=Nc3ccccc3Oc3ccc(Cl)cc32)CC1 | inactive | inactive | inactive | inactive | inactive | inactive | – | inactive | – | inactive | inactive | inactive | inactive | inactive | inactive | – | inactive | inactive | inactive | inactive |
| CCc1cccc(N(C)C(N)=Nc2cccc3ccccc23)c1 | 1.51 µM (active) | 1.35 µM (active) | 7.57 µM (active) | 3.16 µM (active) | 7.94 µM (active) | inactive | 5.36 µM (active) | inactive | 2.82 µM (active) | – | – | – | – | 4.47 µM (active) | 5.01 µM (active) | 4.26 µM (active) | – | – | – | – |
| O=C(O)CN(CCOCCOCCN(CC(=O)O)CC(=O)O)CC(=O)O | inactive | inactive | inactive | inactive | inactive | inactive | inactive | inactive | inactive | inactive | inactive | inactive | inactive | inactive | inactive | inactive | inactive | inactive | inactive | inactive |
| FC(F)(F)c1ccccc1-n1ccnc1 | inactive | inactive | inactive | inactive | inactive | inactive | inactive | inactive | inactive | inactive | inactive | inactive | inactive | inactive | inactive | inactive | inactive | inactive | inactive | inactive |
| CCCCCN(CCCCC)C(=O)C(CCC(=O)O)NC(=O)c1ccc(Cl)c(Cl)c1 (stereo not given) | inactive | inactive | inactive | inactive | inactive | inactive | inactive | inactive | inactive | inactive | inactive | inactive | inactive | inactive | inactive | inactive | inactive | inactive | inactive | inactive |
| COC(=O)C1=C(C)NC(C)=C(C(=O)OC(C)(C)CN(C)CCC(c2ccccc2)c2ccccc2)C1c1cccc([N+](=O)[O-])c1 (stereo not given) | 3.79 µM (active) | 3.38 µM (active) | 4.78 µM (active) | 2.24 µM (active) | 3.16 µM (active) | – | 2.13 µM (active) | 3.16 µM (active) | 2 µM (active) | – | 2.51 µM (active) | 2.51 µM (active) | 2.51 µM (active) | 2.51 µM (active) | 6.31 µM (active) | 1.51 µM (active) | – | 2.24 µM (active) | 3.16 µM (active) | 2.51 µM (active) |
| Nc1ncn([C@@H]2O[C@H](CO)[C@@H](O)[C@H]2O)c(=O)n1 | inactive | inactive | inactive | inactive | inactive | inactive | inactive | inactive | inactive | inactive | inactive | inactive | inactive | inactive | inactive | inactive | inactive | inactive | inactive | inactive |
| COCC(=O)O[C@]1(CCN(C)CCCc2nc3ccccc3[nH]2)CCc2cc(F)ccc2[C@@H]1C(C)C | 0.953 µM (active) | 0.601 µM (active) | 3.38 µM (active) | 0.224 µM (active) | 4.47 µM (active) | 10 µM (active) | 0.151 µM (active) | 7.94 µM (active) | 1.78 µM (active) | 7.94 µM (active) | 0.562 µM (active) | 1.58 µM (active) | 2.82 µM (active) | 3.55 µM (active) | 4.47 µM (active) | 3.38 µM (active) | 1.12 µM (active) | 1.78 µM (active) | 2.24 µM (active) | 2 µM (active) |
